# PubChem BioAssay (NCI)
# This is part of a sample that, as a whole, favours compounds with a hit. Of some 79,000 tested, about 15% had one in any assay. Unmarked numbers belong to inactive results. Calls of active or inactive are those of the source. No stated cut-off is given here; in the data, active means growth inhibition above about 70%; inactive means the rest.
# Experiments:
# [1] = NCI Yeast Anticancer Drug Screen. Data for the rad50 strain (AID 155);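 further: 0% = growth of vehicle-only cultures of the same strain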; details: S. cerevisiae rad50 strain growth inhibition; at 50.0 µM; active compounds read high
# How it was run: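 Readout: growth inhibition relative to vehicle-treated cultures. Compound exposure was carried out in a genetically defined yeast strain deficient in DNA damage repair.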
# [2] = NCI Yeast Anticancer Drug Screen. Data for the mec2-1 strain (AID 157); details: S. cerevisiae mec2-1 strain, at 50.0 µM, active compounds read high
# How it was run: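 Growth inhibition is read against vehicle-treated controls after compound exposure of the mec2-1 yeast strain, which is defective in DNA damage repair or cell cycle control.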
# [3] = NCI Yeast Anticancer Drug Screen. Data for the sgs1 mgt1 strain (AID 161);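 further: 0% = growth of cultures given vehicle only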; details: S. cerevisiae sgs1 mgt1 strain, at 50.0 µM, active compounds read high
# How it was run: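 Compounds are added to genetically altered yeast, and growth is compared with cultures given vehicle alone to give percent inhibition.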
# [4] = NCI Yeast Anticancer Drug Screen. Data for the cln2 rad14 strain (AID 165);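 further: 0% = growth equal to vehicle treated cultures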; details: S. cerevisiae cln2 rad14 strain, at 50.0 µM, active compounds read high
# How it was run: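 Growth inhibition, relative to vehicle-treated controls, is the read-out. The test organism is a yeast strain with defined genetic alterations, cln2 rad14.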
# [5] = NCI Yeast Anticancer Drug Screen. Data for the bub3 strain (AID 167); details: S. cerevisiae bub3 mutant strain, at 50.0 µM, active compounds read high
# How it was run: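 Readout: yeast growth inhibition, expressed relative to vehicle-only wells. The test organism is a mutant strain from a panel with lesions in DNA repair or checkpoint genes.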
# [6] = NCI Yeast Anticancer Drug Screen. Data for the mlh1 rad18 strain (AID 175); details: S. cerevisiae mlh1 rad18 strain growth inhibition; at 50.0 µM; active compounds read high
# How it was run: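 Cells of a genetically altered yeast strain, deficient in DNA damage repair, were treated with compound. Their growth was then compared with that of vehicle-treated cultures to give inhibition.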
SMILES,growth inhibition [1],growth inhibition [2],growth inhibition [3],growth inhibition [4],growth inhibition [5],growth inhibition [6]
O=C(C1OC1c1cccc([N+](=O)[O-])c1)C12CC3CC(CC(C3)C1)C2 (centres undefined),12.5%,32%,37.2%,17.1%,53%,54.5%
Cc1cccc(O)c1,-11.7%,-9.8%,-42%,-16.4%,-4.65%,-39.2%
Clc1c(-c2ccccc2)oc2nc3ccccc3nc12,13.9%,6.85%,13.6%,21.6%,-1.55%,26.2%
COC(=O)C1=C(C(=O)OC)N(C(C)C)[C@H]2C(C(=O)OC)=C(C(=O)OC)N(C(C)C)[C@@H]12,0.2%,-9.75%,-19.4%,5.75%,-34.8%,13.3%
Nc1ccc(S(=O)(=O)NCCS(=O)(=O)O)cc1,3.45%,4.25%,-36.8%,-29.3%,-16.2%,-3.75%
NC(=O)c1cccc(F)c1,13.8%,5.3%,-10%,10.2%,2.1%,14.9%
CC(SCc1ccccc1)C(NC(=O)c1ccccc1)C(=O)O (centres undefined),4.95%,9.9%,-8.3%,-0.3%,10.1%,7.55%
Cc1nc2ccc(N)cc2oc1=O,6.55%,15.1%,15.2%,-28.9%,0.8%,9.35%
COc1ccc(C2S/C(=C\c3cccc(OC)c3)C(=O)N2NC(=O)Cc2ccccc2)cc1 (centres undefined),-12.8%,-27.1%,-2.75%,-37.5%,-19.4%,-10.8%
Cc1cnn(-c2ccccc2)[n+]1[O-],0.65%,11.5%,9.5%,-28.8%,9.6%,6.4%
c1ccc(CN2CCCCC(Sc3ccccc3)CC2)cc1 (centres undefined),90.2% (active),93.8% (active),92.2% (active),90.5% (active),89.7% (active),90.9% (active)
COCCC(=O)SCc1ccccc1,9.55%,-45.3%,-9.2%,-35.6%,-16.5%,1%
CSc1nn(C)c2cc(C)c3ccccc3[n+]12,20.4%,-7.8%,-10.2%,7.25%,4.6%,-16.4%
CS(=O)(=O)OCc1nnn(-c2ccccc2)c1COS(C)(=O)=O,7.2%,-9.1%,-3.5%,-40.5%,11.5%,-11.7%
CC1(CCl)Nc2ccccc2C(=O)N1c1ccc(Cl)cc1 (centres undefined),-2.45%,-13.9%,8.95%,-2.05%,20.9%,-0.5%
O=C(NC(=O)c1c(F)cccc1F)Nc1ccc(Br)cc1,29.2%,53.3%,19.4%,7.25%,34.5%,23.4%
C/C(Cl)=N\OC(=O)Nc1ccc([N+](=O)[O-])cc1,34.2%,80.2% (active),85.8% (active),66.8%,87.2% (active),43.4%
COc1ccccc1C1OC2=C(Nc3ccc([N+](=O)[O-])cc3N2)C1=O (centres undefined),12.2%,10.4%,27.9%,16.6%,16.9%,28.1%
Cc1ccc(C(c2ccccc2)C(CC(=O)O)CC(=O)O)cc1 (centres undefined),1.2%,20%,15%,6.45%,5.2%,15.9%
CS(=O)(=O)OC[C@@H]1C2CCC(C2)[C@@H]1COS(C)(=O)=O,-8.45%,-12.8%,1.5%,-52.8%,-3.5%,-14.2%

SMILES,growth inhibition [1],growth inhibition [2],growth inhibition [3],growth inhibition [4],growth inhibition [5],growth inhibition [6]
O=c1c2cc([N+](=O)[O-])ccc2[nH]n1Cc1ccccn1,12.5%,10.2%,-19.6%,9.45%,-13.9%,3.8%
CC[N+](C)(CC)C(Cc1ccccc1)c1ccccc1 (centres undefined),1%,8.8%,24.6%,23%,-5.8%,4.3%
BrCc1ccc(C[P+](c2ccccc2)(c2ccccc2)c2ccccc2)cc1,26.3%,15.3%,16.2%,7%,29.2%,28.4%
COc1ccc([Se][Se]c2ccc(OC)cc2NC(C)=O)c(NC(C)=O)c1,19.8%,-6.8%,18.1%,16.1%,27.9%,7.15%
COC(=O)/C=C/C1C2C3(CCC(C)C12C)OCCS3 (centres undefined),-23.4%,-14.2%,-4.45%,-5.3%,-6.95%,-30.1%
CNC(=S)N(C)/N=C/c1ccccc1,10.3%,2.4%,-3.75%,-28.9%,-7.15%,3%
NC(=O)C1CC(I)C2CC1C(=O)O2 (centres undefined),1.45%,-4.3%,-4.45%,4.3%,0.35%,-6.5%
C1=NC(c2ccccc2)=CN(C2CCCCCCC2)C1(c1ccccc1)C1CCCCCCC1 (centres undefined),40%,72.2% (active),40.2%,45.6%,61.4%,50.4%
CC1OC(OC2C(OC(=O)[C@@H]3CC(C)(C)C[C@@H]4C5=CC[C@@H]6[C@@]7(C)C[C@H](O)[C@H](OC8OC(CO)C(O)C(O)C8O)[C@@](C)(CO)C7[C@H](O)C[C@@]6(C)[C@]5(C)C[C@@H](O)[C@H]43)OCC(O)C2O)C(O)C(O)C1O (some centres undefined),-23.9%,-21.6%,-9.35%,13.2%,1%,-49.7%
O=S(=O)(c1ccccc1)N1CN(S(=O)(=O)c2ccccc2)CN(S(=O)(=O)c2ccccc2)C1,0.95%,-9.35%,19.5%,10.6%,17.9%,6.35%
O=C(c1ccccc1)C(C(c1ccccc1)N1CCOCC1)N1CCOCC1 (centres undefined),-19.1%,2.2%,-4.55%,-9.45%,-5.7%,0.65%
CCOc1cc([N+](=O)[O-])c(OCC)cc1Cl,-24.6%,-53.5%,-19.9%,11%,-17.6%,-29.6%
CCOC(=O)C(NC(C)=O)C(O)c1ccc(Cl)cc1Cl (centres undefined),18.4%,3.4%,0.05%,-45.9%,-9.4%,19.7%
O=C(n1[nH]c(=O)n(-c2ccc([N+](=O)[O-])cc2)c1=O)C(Cl)(Cl)Cl,7.9%,-15.3%,22.5%,7.6%,12.7%,-28.9%
Nc1cccc(C(F)(F)F)c1,-20.8%,0.25%,-16.3%,-58.5%,18.4%,-0.05%
C=CC1ON(C)CCc2cc(OC)c(OC)cc21 (centres undefined),-4.9%,-1%,-53.5%,15.1%,-1.8%,-9.9%
Cc1cc(C(O)CNCCn2cnc3c2c(=O)n(C)c(=O)n3C)ccc1O (centres undefined),38.8%,-1.95%,19.4%,25.1%,-4.95%,12.3%
CCCCCC/C=C\CCCCCCCCCC1=CC(=O)C=C(OC)C1=O,-1.35%,-10.2%,-19%,-83.8%,-31.4%,-11.7%
CCc1ccc(NC(=O)Nc2ccc(Cl)cc2)cc1,-3.2%,7.75%,-8.65%,-16.9%,-0.8%,-12.6%
